Reference: the supplement of paper PMC7411054
Counter-ions that a name gives are not always drawn.

Assays:
Conditions in all cases: treatment time: 24 h
A549-ACTB-RAB5A [1] = experiment: lowest phenotypically active concentration; higher = less potent
How it was run: (§1)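 Live-cell features were measured per well and normalised to solvent control wells after fifteen gene-edited A549, HepG2 and WPMY1 reporter lines had been treated for 24 h at 0.3, 1, 3 or 9 µM in four wells each. A condition was deviating when ≥3 of 4 wells sat beyond the 95th percentile of control Euclidean distances. It was reproducible when the median replicate Pearson correlation exceeded the 95th percentile of non-replicates. Phenotypic activity demanded both.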

WPMY1-CANX-COX4 [2] = experiment: as above
How it was run: as §1

A549-ACTB-RAB5A [3] = experiment: phenotypically active (imaging signature differs from DMSO and reproducible) at any of 0.3-9 uM (binary (1 = active, 0 = inactive)); higher = active
How it was run: as §1

A549-CANX-COX4 = experiment: as above
How it was run: as §1

A549-GM130-SQSTM1 [4] = experiment: as above
How it was run: as §1

A549-TP53BP1-CLTA = experiment: as above
How it was run: as §1

A549-TUBA1B-RELA = experiment: as above
How it was run: as §1

HepG2-ACTB-RAB5A = experiment: as above
How it was run: as §1

HepG2-CANX-COX4 [5] = experiment: as above
How it was run: as §1

HepG2-GM130-SQSTM1 = experiment: as above
How it was run: as §1

HepG2-TP53BP1-CLTA = experiment: as above
How it was run: as §1

HepG2-TUBA1B-RELA = experiment: as above
How it was run: as §1

WPMY1-ACTB-RAB5A = experiment: as above
How it was run: as §1

WPMY1-CANX-COX4 [6] = experiment: as above
How it was run: as §1

WPMY1-GM130-SQSTM1 [7] = experiment: as above
How it was run: as §1

WPMY1-TP53BP1-CLTA = experiment: as above
How it was run: as §1

WPMY1-TUBA1B-RELA = experiment: as above
How it was run: as §1

HepG2-CANX-COX4 [8] = experiment: lowest phenotypically active concentration; higher = less potent
How it was run: as §1

WPMY1-GM130-SQSTM1 [9] = experiment: as above
How it was run: as §1

A549-GM130-SQSTM1 [10] = experiment: as above
How it was run: as §1

SMILES	lowest phenotypically active concentration (A549-ACTB-RAB5A [1]) [µM]	lowest phenotypically active concentration (WPMY1-CANX-COX4 [2]) [µM]	phenotypically active (A549-ACTB-RAB5A [3])	phenotypically active (A549-CANX-COX4)	phenotypically active (A549-GM130-SQSTM1 [4])	phenotypically active (A549-TP53BP1-CLTA)	phenotypically active (A549-TUBA1B-RELA)	phenotypically active (HepG2-ACTB-RAB5A)	phenotypically active (HepG2-CANX-COX4 [5])	phenotypically active (HepG2-GM130-SQSTM1)	phenotypically active (HepG2-TP53BP1-CLTA)	phenotypically active (HepG2-TUBA1B-RELA)	phenotypically active (WPMY1-ACTB-RAB5A)	phenotypically active (WPMY1-CANX-COX4 [6])	phenotypically active (WPMY1-GM130-SQSTM1 [7])	phenotypically active (WPMY1-TP53BP1-CLTA)	phenotypically active (WPMY1-TUBA1B-RELA)	lowest phenotypically active concentration (HepG2-CANX-COX4 [8]) [µM]	lowest phenotypically active concentration (WPMY1-GM130-SQSTM1 [9]) [µM]	lowest phenotypically active concentration (A549-GM130-SQSTM1 [10]) [µM]
Cn1cc(-c2cnc3ccc4ccc(CS(=O)(=O)NCc5ccccn5)cc4c(=O)c3c2)cn1	9	3	1 (active)	0 (inactive)	0 (inactive)	0 (inactive)	1 (active)	0 (inactive)	0 (inactive)	0 (inactive)	0 (inactive)	0 (inactive)	0 (inactive)	1 (active)	0 (inactive)	0 (inactive)	0 (inactive)	–	–	–
NC(=O)[C@@H](CCC(F)(F)F)N(Cc1ccc(-c2ncon2)cc1F)S(=O)(=O)c1ccc(Cl)cc1 [avagacestat]	9	–	1 (active)	0 (inactive)	0 (inactive)	0 (inactive)	0 (inactive)	1 (active)	0 (inactive)	0 (inactive)	0 (inactive)	0 (inactive)	0 (inactive)	0 (inactive)	0 (inactive)	0 (inactive)	0 (inactive)	–	–	–
O=S(=O)(c1cccc2cnccc12)N1CCNCC1	3	9	1 (active)	0 (inactive)	0 (inactive)	1 (active)	1 (active)	1 (active)	1 (active)	1 (active)	1 (active)	1 (active)	1 (active)	1 (active)	1 (active)	1 (active)	1 (active)	3	9	–
O=C1c2c(O)cccc2Cc2cccc(O)c21 [anthralin]	9	–	1 (active)	0 (inactive)	1 (active)	0 (inactive)	0 (inactive)	0 (inactive)	0 (inactive)	0 (inactive)	0 (inactive)	0 (inactive)	1 (active)	0 (inactive)	1 (active)	0 (inactive)	1 (active)	–	9	9
N#Cc1ccc2ncnc(NCCc3ccccc3)c2c1 [Senexin A]	3	3	1 (active)	0 (inactive)	1 (active)	0 (inactive)	0 (inactive)	0 (inactive)	1 (active)	0 (inactive)	0 (inactive)	0 (inactive)	1 (active)	1 (active)	0 (inactive)	0 (inactive)	1 (active)	9	–	3
CC(C)c1c(C(=O)Nc2ccccc2)c(-c2ccccc2)c(-c2ccc(F)cc2)n1CC[C@@H](O)C[C@@H](O)CC(=O)O [atorvastatin]	3	3	1 (active)	0 (inactive)	0 (inactive)	0 (inactive)	0 (inactive)	1 (active)	1 (active)	1 (active)	1 (active)	1 (active)	1 (active)	1 (active)	1 (active)	1 (active)	1 (active)	9	3	–
CNCC[C@H](Oc1cccc2ccccc12)c1cccs1 [duloxetine]	9	–	1 (active)	0 (inactive)	0 (inactive)	0 (inactive)	1 (active)	0 (inactive)	0 (inactive)	0 (inactive)	0 (inactive)	0 (inactive)	0 (inactive)	0 (inactive)	0 (inactive)	0 (inactive)	0 (inactive)	–	–	–
Cc1ccc(O)c([C@H](CCN(C(C)C)C(C)C)c2ccccc2)c1 [Tolterodine L-tartrate]	9	–	1 (active)	0 (inactive)	1 (active)	0 (inactive)	0 (inactive)	0 (inactive)	0 (inactive)	0 (inactive)	0 (inactive)	0 (inactive)	0 (inactive)	0 (inactive)	1 (active)	0 (inactive)	0 (inactive)	–	9	9
CCc1nc(-c2cccc(C)c2)c(-c2ccnc(NC(=O)c3ccccc3)c2)s1	9	–	1 (active)	0 (inactive)	1 (active)	0 (inactive)	0 (inactive)	1 (active)	1 (active)	1 (active)	1 (active)	1 (active)	1 (active)	0 (inactive)	0 (inactive)	0 (inactive)	1 (active)	1	–	9
Cc1ccc(S(=O)(=O)n2c(N)nc3ccccc32)cc1	9	–	1 (active)	0 (inactive)	0 (inactive)	0 (inactive)	0 (inactive)	1 (active)	0 (inactive)	0 (inactive)	0 (inactive)	0 (inactive)	0 (inactive)	0 (inactive)	0 (inactive)	0 (inactive)	0 (inactive)	–	–	–
CN1c2ccc([N+](=O)[O-])cc2N=C(c2ccc(C(=O)O)cc2)c2cc3c(cc21)C(C)(C)CCC3(C)C	9	–	1 (active)	0 (inactive)	1 (active)	0 (inactive)	1 (active)	0 (inactive)	0 (inactive)	0 (inactive)	0 (inactive)	1 (active)	0 (inactive)	0 (inactive)	0 (inactive)	0 (inactive)	0 (inactive)	–	–	9
COc1cc2c(cc1OC)-c1c/c(=N/c3c(C)cc(C)cc3C)n(C)c(=O)n1CC2 [Trequinsin hydrochloride]	9	9	1 (active)	0 (inactive)	1 (active)	0 (inactive)	0 (inactive)	1 (active)	1 (active)	0 (inactive)	0 (inactive)	0 (inactive)	1 (active)	1 (active)	1 (active)	1 (active)	1 (active)	9	9	9
CC(C)(C)c1ccc(C(O)CCCN2CCC(C(O)(c3ccccc3)c3ccccc3)CC2)cc1 (centres undefined) [terfenadine]	9	–	1 (active)	0 (inactive)	1 (active)	0 (inactive)	0 (inactive)	1 (active)	0 (inactive)	0 (inactive)	0 (inactive)	1 (active)	0 (inactive)	0 (inactive)	1 (active)	0 (inactive)	1 (active)	–	3	3
CCC(=O)N1CCOc2c(cc(-c3ccc(OC)c(OC)c3)cc2OC[C@H]2CCCN(C)C2)C1	9	9	1 (active)	0 (inactive)	0 (inactive)	0 (inactive)	1 (active)	1 (active)	1 (active)	0 (inactive)	0 (inactive)	1 (active)	0 (inactive)	1 (active)	0 (inactive)	0 (inactive)	0 (inactive)	9	–	–
CC[C@H](CO)Nc1nc(Nc2cccc(-c3ccccn3)c2)c2ncn(C(C)C)c2n1 [(R)-DRF053 dihydrochloride]	9	9	1 (active)	0 (inactive)	1 (active)	0 (inactive)	0 (inactive)	1 (active)	0 (inactive)	1 (active)	1 (active)	1 (active)	0 (inactive)	1 (active)	0 (inactive)	0 (inactive)	1 (active)	–	–	9
O=c1cc(-c2ccccc2)oc2cc(O)cc(O)c12 [Chrysin]	9	9	1 (active)	0 (inactive)	1 (active)	0 (inactive)	0 (inactive)	0 (inactive)	0 (inactive)	0 (inactive)	0 (inactive)	0 (inactive)	0 (inactive)	1 (active)	0 (inactive)	1 (active)	0 (inactive)	–	–	9
CCC(C)(C)C(=O)O[C@H]1C[C@@H](C)C=C2C=C[C@H](C)[C@H](CC[C@@H]3C[C@@H](O)CC(=O)O3)[C@H]21 [Simvastatin]	3	1	1 (active)	0 (inactive)	0 (inactive)	1 (active)	0 (inactive)	1 (active)	1 (active)	1 (active)	1 (active)	1 (active)	1 (active)	1 (active)	1 (active)	1 (active)	1 (active)	1	1	–
O=C(CCCCCCC(=O)Nc1ccc([C@H]2O[C@@H](CSc3nc(-c4ccccc4)c(-c4ccccc4)o3)C[C@@H](c3ccc(CO)cc3)O2)cc1)NO [Tubacin]	9	9	1 (active)	0 (inactive)	1 (active)	0 (inactive)	0 (inactive)	0 (inactive)	0 (inactive)	0 (inactive)	0 (inactive)	0 (inactive)	1 (active)	1 (active)	1 (active)	1 (active)	1 (active)	–	3	9
Fc1ccccc1Nc1nc2nonc2nc1Nc1ccccc1F	9	9	1 (active)	0 (inactive)	1 (active)	0 (inactive)	1 (active)	0 (inactive)	0 (inactive)	0 (inactive)	1 (active)	1 (active)	1 (active)	1 (active)	0 (inactive)	0 (inactive)	0 (inactive)	–	–	3
Nc1ncnc2c1c(-c1ccc(Oc3ccccc3)cc1)nn2C1CCCC1	9	–	1 (active)	0 (inactive)	1 (active)	0 (inactive)	1 (active)	0 (inactive)	0 (inactive)	0 (inactive)	0 (inactive)	0 (inactive)	0 (inactive)	0 (inactive)	0 (inactive)	1 (active)	0 (inactive)	–	–	9
Nc1cc(N)c(N)cc1N [FAK Inhibitor 14]	3	9	1 (active)	0 (inactive)	1 (active)	0 (inactive)	1 (active)	0 (inactive)	0 (inactive)	0 (inactive)	1 (active)	1 (active)	1 (active)	1 (active)	1 (active)	1 (active)	1 (active)	–	3	9
COc1cc2nccc(Oc3ccc(NC(=O)C4(C(=O)Nc5ccc(F)cc5)CC4)cc3)c2cc1OC	3	–	1 (active)	0 (inactive)	1 (active)	0 (inactive)	1 (active)	0 (inactive)	0 (inactive)	0 (inactive)	0 (inactive)	0 (inactive)	1 (active)	0 (inactive)	0 (inactive)	0 (inactive)	0 (inactive)	–	–	3
